Inconclusive results are not listed. Calls of active or inactive are those of the source. Unless noted, calls come from the whole dose curve.
These compounds were tested against Rap guanine nucleotide exchange factor 3 (Homo sapiens) (UniProt O95398) (assay: Counterscreen qHTS for antagonist of cAMP-regulated guanine nucleotide exchange factor 3 (EPAC1) (AID 1645888; active = well fitted inhibition curve with a large enough effect;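 note: fluorescence loss as bound BODIPY-GDP is released from Rap1B; % of control where 0% means no effect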)). Conditions: Rap1B-BODIPY-GDP nucleotide exchange, fluorescence; series mostly up to 154 µM.
Chain of Rap guanine nucleotide exchange factor 3 (Homo sapiens) (O95398 whole entry, looked up): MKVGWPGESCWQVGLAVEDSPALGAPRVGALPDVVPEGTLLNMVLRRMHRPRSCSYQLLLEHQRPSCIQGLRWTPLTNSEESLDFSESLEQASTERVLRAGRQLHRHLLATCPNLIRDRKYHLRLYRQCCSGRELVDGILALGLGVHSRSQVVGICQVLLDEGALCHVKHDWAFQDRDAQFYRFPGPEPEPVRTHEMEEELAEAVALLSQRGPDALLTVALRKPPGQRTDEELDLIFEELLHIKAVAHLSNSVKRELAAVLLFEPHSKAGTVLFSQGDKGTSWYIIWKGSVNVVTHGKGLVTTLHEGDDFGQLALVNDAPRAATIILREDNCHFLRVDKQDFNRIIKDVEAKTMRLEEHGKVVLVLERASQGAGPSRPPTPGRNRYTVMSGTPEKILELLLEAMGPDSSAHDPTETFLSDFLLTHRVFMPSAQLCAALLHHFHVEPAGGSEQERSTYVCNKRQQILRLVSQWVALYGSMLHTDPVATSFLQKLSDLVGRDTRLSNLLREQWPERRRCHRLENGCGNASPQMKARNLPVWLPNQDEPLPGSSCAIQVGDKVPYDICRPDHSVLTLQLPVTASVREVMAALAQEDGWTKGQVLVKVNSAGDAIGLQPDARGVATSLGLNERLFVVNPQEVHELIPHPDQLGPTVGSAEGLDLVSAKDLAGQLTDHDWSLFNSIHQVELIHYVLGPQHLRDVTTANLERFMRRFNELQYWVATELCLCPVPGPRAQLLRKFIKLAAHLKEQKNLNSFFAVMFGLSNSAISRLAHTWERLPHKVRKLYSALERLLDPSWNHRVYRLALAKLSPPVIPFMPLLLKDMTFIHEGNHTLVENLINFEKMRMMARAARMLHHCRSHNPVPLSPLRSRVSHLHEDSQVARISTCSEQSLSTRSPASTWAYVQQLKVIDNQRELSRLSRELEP
Description: Assay Provider (PI): Xiaodong Cheng Ph.D. The University of Texas Medical Branch, […], TX MLPCN Grant: NS066510 In multi-cellular eukaryotic organisms, the effects of cAMP are transduced by two ubiquitously-expressed intracellular cAMP receptors, the classic protein kinase A/cAMP-dependent protein kinase (PKA/cAPK) and the more recently discovered exchange protein directly activated by cAMP/cAMP-regulated guanine nucleotide exchange factor (EPAC/cAMP-GEF). Both PKA and EPAC are ubiquitously expressed in all tissues, and an increase in intracellular cAMP levels will lead to the activation of both PKA and EPAC. Therefore, careful dissections of the individual role and relative contribution of EPAC and PKA within the overall cAMP signaling in various model systems are critical for further elucidating the mechanism of cAMP signaling. To date no EPAC-specific antagonists and agonist, as well as isoform-specific agonists have been reported, and developing EPAC-specific pharmacological probes to determine the physiological functions that EPAC play in the overall cAMP-mediated signaling remains a major challenge within the research field. Furthermore, identified regulators of EPAC may lead to new mechanism-based therapeutic strategies specifically targeting the EPAC / cAMP-signaling components as EPAC has been implicated to play important roles in major human pathological conditions such as diabetes, heart disease, and cancer. This qHTS will be used to screen the Molecular Libraries Small Molecule Repository (MLSMR) as a concentration-titration series using the NCGC unique quantitative screening (qHTS) platform to find activators for EPAC1. […] Activators are identified by monitoring the change in fluorescence signal as the exchanged free BODIPY-GDP has a reduced fluorescence compared to Rap1-bound BODIPY-GDP. […]
EPAC1 Counterscreen PROTOCOL TABLE SEQUENCE No. (e.g., 1, 2, 3, etc.); […] […] Fluorescence. (Read 1), Ex/Em = 480 nm / 540 nm. […] Fluorescence. (Read 2), Ex/Em = 480 nm/ 540 nm. […] Fluorescence. (Read 3), Ex/Em = 480 nm / 540 nm. […] Fluorescence. (Read 4), Ex/Em = 480 nm / 540 nm. […]

Row | SMILES | outcome
1 | O=C(O)CSc1cc(NS(=O)(=O)c2ccc(Br)cc2)c2ccccc2c1O | inactive
2 | CC(=O)[C@H]1CC[C@H]2[C@@H]3CC=C4C[C@@H](OS(=O)(=O)O)CC[C@]4(C)[C@H]3CC[C@]12C | inactive
3 | N#Cc1ccc(Nc2nc(-c3ccc(O)cc3O)cs2)cc1C(F)(F)F | inactive

Each compound was assayed against Catechol O-methyltransferase (Homo sapiens) (UniProt P21964) (assay: Confirmatory Screen for Target Class Profiling of Small Molecule Inhibitors of Methyltransferases (AID 1745852; note: potency is the fitted concentration of half-maximal effect; for activity change, negative = inhibition: % is set by controls: 0 for no effect and ±100 for the full control effect)). Conditions: MTase-Glo luminescence, SAH detection, recombinant enzyme; measured here: COMT max response; stronger effect = lower value.
Chain of Catechol O-methyltransferase (Homo sapiens) (P21964 whole entry, looked up): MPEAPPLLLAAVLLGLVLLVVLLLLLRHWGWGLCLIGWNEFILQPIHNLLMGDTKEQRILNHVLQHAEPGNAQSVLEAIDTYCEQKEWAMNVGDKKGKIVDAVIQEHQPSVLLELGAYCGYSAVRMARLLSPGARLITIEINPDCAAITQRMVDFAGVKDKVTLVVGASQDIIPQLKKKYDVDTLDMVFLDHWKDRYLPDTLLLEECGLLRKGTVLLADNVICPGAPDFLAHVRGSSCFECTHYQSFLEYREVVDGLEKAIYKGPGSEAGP

Row | SMILES | activity
4 | O=S1(=O)CCN(Cc2cc(NCC3CCOCC3)c3[nH]c(-c4ccccc4)cc3c2)CC1 | -4.1%
5 | O=C(c1ccccc1)c1c(O)cc(O)cc1O[C@@H]1O[C@H](CO)[C@@H](O)[C@H](O)[C@H]1O | -80.6%
6 | CC(C)C[C@H](CO)Nc1nc(S[C@@H](C)c2ccccc2)nc2nc(N)sc12 | -3.51%
7 | O=C(c1ccc(Cl)cc1)N1CCN(c2ccnc3cc(Cl)ccc23)CC1 | -6.44%
8 | Cc1c[nH]c2ncnc(N3CCC(CN)(C(=O)Nc4cccc(OC(=O)N(C)C)c4)CC3)c12 | -12.7%
9 | C=CC(=O)Nc1cccc(Nc2nc(Nc3ccc(OCCOC)cc3)ncc2F)c1 | -40.1%
10 | Cc1c(OCc2cccc(-c3ccc(C(=O)O)cc3)c2)cc2c(c1C)C(=O)C(C1CCCC1)C2 (stereo unspecified) | -4.94%
11 | COc1c(CCC(=O)O)cccc1O[C@@H]1O[C@H](CO)[C@@H](O)[C@H](O)[C@H]1O | -74.9%
12 | C[C@]12CC[C@@H]3c4ccc(O)c(O)c4CC[C@H]3[C@@H]1CCC2=O | -61.7%
13 | CCOC(=O)N1CCC(CN(Cc2ccc(Cl)cc2)Cc2ccc([N+](=O)[O-])s2)C1 (stereo unspecified) | -21.2%
14 | C=C1C(OC2OC(CO)C(O)C(O)C2O)CC2C(C)(C)C(O)CCC2(C)C1CC/C(C)=C\COC(=O)CC(=O)O (stereo unspecified) | -58.5%
15 | Fc1ccc2c(CCNCc3cccc(OCC(F)(F)C(F)F)c3)c[nH]c2c1 | -0.052%
16 | Cc1[nH]c(/C=C2\C(=O)Nc3ccc(S(=O)(=O)N(C)c4cccc(Cl)c4)cc32)c(C)c1C(=O)N1CCN(C)CC1 | -10.8%
17 | CCn1c2ccccc2c2cc(Nc3ccnc(NCCCN4CCOCC4)n3)ccc21 | -20%
18 | COc1ccc(CCN(C)CCCOc2nsc(-c3ccccc3)n2)cc1OC | -5.88%
19 | COc1cc2c(Nc3cc(F)c(Cl)c(Cl)c3)ncnc2cc1OCC1CCCN(C)CCC1 | -15.2%
20 | CC1(C)CC[C@]2(C(=O)O[C@@H]3O[C@H](CO)[C@@H](O)[C@H](O)[C@H]3O)CC[C@]3(C)C(=CCC4[C@@]5(C)CC[C@H](O[C@@H]6O[C@H](C(=O)O)[C@H](O)[C@H](O)[C@H]6O)C(C)(C)C5CC[C@]43C)[C@@H]2C1 (stereo partly specified) | -55%

Row | SMILES | activity
21 | CC(C)(C[C@@](O)(Cc1cc2ccncc2[nH]1)C(F)(F)F)c1cc(F)ccc1O | 1.72%
22 | CC[C@H]1CN(c2nc(N)c(C(N)=O)nc2Cl)CCN1C1CCN(Cc2ccc(Cl)cc2)CC1 | -6.83%
23 | CN1CCN(Cc2ccc(NC(=O)Cc3ccc(Oc4cc(NC(=O)C5CC5)ncn4)cc3)cc2C(F)(F)F)CC1 | -8.91%
24 | COc1ccc(CCc2nc3c(C)c(-c4c(C)noc4C)c(C)cc3n2CCN2CCOCC2)cc1 | 6.34%
25 | Cc1nnc(C[C@@H]2C=C(c3ccc(Cl)cc3)c3ccccc3-n3c(C)nnc32)o1 | -1.31%
26 | CC(=O)OC/C(=C/C(=O)O)CC[C@@H]1C(C=O)=CC[C@@H]2C(C)(C)CCC[C@@]12C | -75.1%
27 | CN(C)CC1CCn2c(c(C3=C(c4cn(C)c5ccccc45)C(=O)NC3=O)c3ccccc32)C1 (stereo unspecified) | -13.6%
28 | Nc1ncnc2c1c(-c1ccc(Oc3ccccc3)cc1)nn2[C@@H]1CCCNC1 | -13.8%
29 | Cc1cc(NC(=O)c2cccc(NC(=O)/C=C/CN(C)C)c2)ccc1Nc1nccc(-c2cccnc2)n1 | -3.09%
30 | COc1ccc(NC(=O)c2ccc(-c3ccc(C(=N)N)cc3C)cc2)cc1N1CCN(C)CC1 | -5.44%
31 | COC(=O)CC1OC(C)C2=C(O)c3c(O)cccc3C(=O)C23OC13 (stereo unspecified) | -4.94%
32 | Cc1nc(C#Cc2ccnc(Cl)c2)c(C)n1-c1ccc(F)cc1 | -47.3%
33 | CCCc1cc2c(N3CCN(C4=NCC(C)(C)S4)CC3)ncnc2s1 | -3.43%
34 | CCNC(=O)C#Cc1ccc2c(C(=Nc3ccc(CN(C)C)cc3)c3ccccc3)c(O)[nH]c2c1 | -20.9%
35 | COc1cccc(-c2cn(-c3ccc(CCN4CCC(O)CC4)cc3)c3ncnc(N)c23)c1 | -79.5%
36 | Nc1nc(NC2CC2)cc(-c2cccc(Cl)c2Cl)n1 | -8.02%
37 | O=C(Nc1ccc(C(F)(F)F)cn1)N1CCN(c2ncccc2C(F)(F)F)CC1 | -1.28%

The compounds below were run against Guanidinoacetate N-methyltransferase (Homo sapiens) (UniProt Q14353) in the same assay as above. Conditions: MTase-Glo luminescence, SAH detection, recombinant enzyme; activity change, negative = inhibition: at 57.3 µM (top of the series) unless noted; series mostly up to 57.3 µM.

Row | SMILES | activity change, negative = inhibition | Potency
38 | O=S1(=O)CCN(Cc2cc(NCC3CCOCC3)c3[nH]c(-c4ccccc4)cc3c2)CC1 | -1.81% | 
39 | O=C(c1ccccc1)c1c(O)cc(O)cc1O[C@@H]1O[C@H](CO)[C@@H](O)[C@H](O)[C@H]1O | -2.61% | 
40 | CC(C)C[C@H](CO)Nc1nc(S[C@@H](C)c2ccccc2)nc2nc(N)sc12 | 1.87% | 
41 | O=C(c1ccc(Cl)cc1)N1CCN(c2ccnc3cc(Cl)ccc23)CC1 | -4.09% | 
42 | Cc1c[nH]c2ncnc(N3CCC(CN)(C(=O)Nc4cccc(OC(=O)N(C)C)c4)CC3)c12 | -4.87% [at 114 µM] | 
43 | C=CC(=O)Nc1cccc(Nc2nc(Nc3ccc(OCCOC)cc3)ncc2F)c1 |  | 27.1 µM (active)
44 | Cc1c(OCc2cccc(-c3ccc(C(=O)O)cc3)c2)cc2c(c1C)C(=O)C(C1CCCC1)C2 (stereo unspecified) | -6.27% | 
45 | COc1c(CCC(=O)O)cccc1O[C@@H]1O[C@H](CO)[C@@H](O)[C@H](O)[C@H]1O | 2.56% | 
46 | C[C@]12CC[C@@H]3c4ccc(O)c(O)c4CC[C@H]3[C@@H]1CCC2=O | -3.15% | 
47 | CCOC(=O)N1CCC(CN(Cc2ccc(Cl)cc2)Cc2ccc([N+](=O)[O-])s2)C1 (stereo unspecified) | 1.91% | 
48 | C=C1C(OC2OC(CO)C(O)C(O)C2O)CC2C(C)(C)C(O)CCC2(C)C1CC/C(C)=C\COC(=O)CC(=O)O (stereo unspecified) | 0% [at 19.1 µM] | 
49 | Fc1ccc2c(CCNCc3cccc(OCC(F)(F)C(F)F)c3)c[nH]c2c1 | 0.441% | 
50 | Cc1[nH]c(/C=C2\C(=O)Nc3ccc(S(=O)(=O)N(C)c4cccc(Cl)c4)cc32)c(C)c1C(=O)N1CCN(C)CC1 | -2.8% | 
51 | CCn1c2ccccc2c2cc(Nc3ccnc(NCCCN4CCOCC4)n3)ccc21 | -7.76% | 
52 | COc1ccc(CCN(C)CCCOc2nsc(-c3ccccc3)n2)cc1OC | -0.0909% | 
53 | COc1cc2c(Nc3cc(F)c(Cl)c(Cl)c3)ncnc2cc1OCC1CCCN(C)CCC1 | -2.91% | 
54 | CC1(C)CC[C@]2(C(=O)O[C@@H]3O[C@H](CO)[C@@H](O)[C@H](O)[C@H]3O)CC[C@]3(C)C(=CCC4[C@@]5(C)CC[C@H](O[C@@H]6O[C@H](C(=O)O)[C@H](O)[C@H](O)[C@H]6O)C(C)(C)C5CC[C@]43C)[C@@H]2C1 (stereo partly specified) | -1.02% [at 19.1 µM] | 

Row | SMILES | activity change, negative = inhibition | Potency
55 | CC(C)(C[C@@](O)(Cc1cc2ccncc2[nH]1)C(F)(F)F)c1cc(F)ccc1O | 0% | 
56 | CC[C@H]1CN(c2nc(N)c(C(N)=O)nc2Cl)CCN1C1CCN(Cc2ccc(Cl)cc2)CC1 | -2.17% [at 29.8 µM] | 
57 | CN1CCN(Cc2ccc(NC(=O)Cc3ccc(Oc4cc(NC(=O)C5CC5)ncn4)cc3)cc2C(F)(F)F)CC1 | 0.726% | 
58 | COc1ccc(CCc2nc3c(C)c(-c4c(C)noc4C)c(C)cc3n2CCN2CCOCC2)cc1 | 5.22% | 
59 | Cc1nnc(C[C@@H]2C=C(c3ccc(Cl)cc3)c3ccccc3-n3c(C)nnc32)o1 |  | inactive
60 | CC(=O)OC/C(=C/C(=O)O)CC[C@@H]1C(C=O)=CC[C@@H]2C(C)(C)CCC[C@@]12C | -3.55% | 
61 | CN(C)CC1CCn2c(c(C3=C(c4cn(C)c5ccccc45)C(=O)NC3=O)c3ccccc32)C1 (stereo unspecified) | -2.82% | 
62 | Nc1ncnc2c1c(-c1ccc(Oc3ccccc3)cc1)nn2[C@@H]1CCCNC1 | -5.27% | 
63 | Cc1cc(NC(=O)c2cccc(NC(=O)/C=C/CN(C)C)c2)ccc1Nc1nccc(-c2cccnc2)n1 | 1.37% | 
64 | COc1ccc(NC(=O)c2ccc(-c3ccc(C(=N)N)cc3C)cc2)cc1N1CCN(C)CC1 | 2.76% | 
65 | COC(=O)CC1OC(C)C2=C(O)c3c(O)cccc3C(=O)C23OC13 (stereo unspecified) | -3.96% | 
66 | Cc1nc(C#Cc2ccnc(Cl)c2)c(C)n1-c1ccc(F)cc1 |  | 30.4 µM (active)
67 | CCCc1cc2c(N3CCN(C4=NCC(C)(C)S4)CC3)ncnc2s1 | 1.29% | 
68 | CCNC(=O)C#Cc1ccc2c(C(=Nc3ccc(CN(C)C)cc3)c3ccccc3)c(O)[nH]c2c1 | -11.9% [at 29.8 µM] | 
69 | COc1cccc(-c2cn(-c3ccc(CCN4CCC(O)CC4)cc3)c3ncnc(N)c23)c1 |  | 24.1 µM (active)
70 | Nc1nc(NC2CC2)cc(-c2cccc(Cl)c2Cl)n1 | -4.54% | 
71 | O=C(Nc1ccc(C(F)(F)F)cn1)N1CCN(c2ncccc2C(F)(F)F)CC1 | 0% | 

— PubChem BioAssay (NCATS)
